# Source: PubChem BioAssay
# Active and inactive are the calls of the source. Unless noted, the rule behind the calls is not given here.
# Assays:
# [1] = HepG2 liver cancer cell viability effects, profiling panel, resazurin fluorescence, 24 h, PK04 Diversity Set (AID 1172); conditions: higher = more signal
# [2] = basal S. cerevisiae growth modulation, no modifier, primary screen, OD600, strain BY4716, 24 h, basal condition (AID 1173); conditions: OD600, 24 h, higher = more signal, called active from +8 up or from −8 down
# [3] = MM1S myeloma cell viability, profiling panel, resazurin fluorescence, basal, 24 h, PK04 Diversity Set (AID 1174); conditions: higher = more signal, called active from +8 up or from −8 down;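 note: MM1S multiple myeloma cell line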
# [4] = target: Dihydroorotate dehydrogenase (quinone), mitochondrial (Plasmodium falciparum (isolate 3D7)) (UniProt Q08210); test: PfDHODH enzyme inhibitors, primary screen, biochemical, C-terminal His tag, absorbance 600 nm (AID 1175); conditions: DCIP absorbance 600 nm, higher = more signal, called active from +8 up or from −8 down;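 note: recombinant parasite enzyme with a five histidine tag at its C terminus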
# Dihydroorotate dehydrogenase (quinone), mitochondrial (Plasmodium falciparum (isolate 3D7)), sequence (Q08210 whole entry, looked up): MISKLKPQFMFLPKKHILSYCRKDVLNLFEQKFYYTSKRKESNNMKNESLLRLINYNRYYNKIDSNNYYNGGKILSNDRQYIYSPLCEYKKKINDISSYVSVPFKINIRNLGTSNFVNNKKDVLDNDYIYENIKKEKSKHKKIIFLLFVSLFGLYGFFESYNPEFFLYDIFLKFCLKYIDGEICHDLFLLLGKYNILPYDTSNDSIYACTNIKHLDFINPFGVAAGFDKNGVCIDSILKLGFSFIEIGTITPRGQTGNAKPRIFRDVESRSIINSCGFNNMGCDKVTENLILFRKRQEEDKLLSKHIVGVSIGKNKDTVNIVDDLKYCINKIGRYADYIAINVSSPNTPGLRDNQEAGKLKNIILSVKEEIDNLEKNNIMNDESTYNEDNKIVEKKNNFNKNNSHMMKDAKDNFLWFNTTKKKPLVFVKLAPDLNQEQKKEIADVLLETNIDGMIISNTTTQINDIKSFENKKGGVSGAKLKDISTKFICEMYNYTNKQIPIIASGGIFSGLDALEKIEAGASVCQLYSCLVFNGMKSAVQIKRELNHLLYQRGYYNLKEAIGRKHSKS
# [5] = P. aeruginosa biofilm formation inhibitors, primary screen, strain PAO1, LB-PBS medium, absorbance 600 nm (AID 1176); conditions: P. aeruginosa PAO1 growth/biofilm, A600, 12 h; higher = more signal
# [6] = S. cerevisiae RM11-1a growth modifiers, primary screen, strain RM11-1a, OD600, basal, 24 h (AID 1177); conditions: OD600, 24 h, higher = more signal, called active from +8 up or from −8 down;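 note: cultures grown under basal conditions with no added stressor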
# [7] = E. coli acrAB mutant growth effects, primary screen, E. coli filamentation inducers, strain DRC39, OD650, 24 h (AID 1178); conditions: higher = more signal, called active from +8 up or from −8 down;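 note: growth measured as culture turbidity by optical density at 650 nm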
# [8] = E. coli acrAB mutant growth effects, primary screen, E. coli filamentation inducers, strain DRC39, OD650, 48 h (AID 1179);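 note: screen aims at cell division blockers that make cells filament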; conditions: E. coli DRC39 delta-acrAB growth, higher = more signal, called active from +8 up or from −8 down
# [9] = RPMI8226 myeloma cell viability, profiling panel, resazurin fluorescence, basal, 24 h, PK04 Diversity Set (AID 1180); conditions: higher = more signal;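 note: RPMI8826 multiple myeloma cell line at 5000 cells per well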
# [10] = target: E3 ubiquitin-protein ligase XIAP (Homo sapiens) (UniProt P98170); test: XIAP binders, primary screen, biophysical, small-molecule microarray, fluorescence 635 nm (AID 1181); conditions: small-molecule microarray binding, higher = more signal;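 note: score merges 667 nm emission and signal to noise over triplicate slides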
# E3 ubiquitin-protein ligase XIAP (Homo sapiens), sequence (P98170 whole entry, looked up): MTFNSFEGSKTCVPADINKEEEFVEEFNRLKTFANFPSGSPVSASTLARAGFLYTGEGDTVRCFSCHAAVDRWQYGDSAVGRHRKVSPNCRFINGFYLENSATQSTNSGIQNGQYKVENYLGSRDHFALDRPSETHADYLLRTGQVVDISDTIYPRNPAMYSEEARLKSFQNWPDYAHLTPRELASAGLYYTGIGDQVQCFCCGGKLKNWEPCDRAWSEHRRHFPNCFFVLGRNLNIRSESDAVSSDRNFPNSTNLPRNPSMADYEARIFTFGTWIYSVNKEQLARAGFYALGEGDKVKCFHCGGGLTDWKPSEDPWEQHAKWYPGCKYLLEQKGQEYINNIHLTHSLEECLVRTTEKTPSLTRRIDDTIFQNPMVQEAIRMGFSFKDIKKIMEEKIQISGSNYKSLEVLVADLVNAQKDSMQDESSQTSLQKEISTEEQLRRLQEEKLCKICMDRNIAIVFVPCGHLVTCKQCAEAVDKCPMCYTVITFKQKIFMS
# [11] = tested on: XIP peptide (Xip251-270) binding; test: small-molecule binders of XIP peptide, primary screen, biochemical, small-molecule microarray, fluorescence 635/667 nm, 0.1 µg/mL protein (AID 1182); conditions: fluorescent protein binding, 635 nm, higher = more signal, called active from +8 up or from −8 down
# [12] = tested on: XIP peptide (Xip251-270); test: small-molecule binders of XIP peptide, primary screen, biochemical, small-molecule microarray, fluorescence 635/667 nm, 0.5 µg/mL protein (AID 1183); conditions: small-molecule microarray binding, fluorescence 635 nm; higher = more signal
# [13] = Plasmodium falciparum growth inhibition, primary screen, strain 3D7, DAPI fluorescence, 100 nL (AID 1184);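 note: parasites grown inside human red blood cells in medium with human serum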; conditions: P. falciparum 3D7 growth, 3 d, higher = more signal
# [14] = target: Homeobox protein Hox-A13 (Mus musculus) (UniProt Q62424); test: inhibitors of HoxA13-DNA binding, primary screen, biochemical, fluorescence polarization, labeled oligonucleotide (AID 1185); conditions: 15 min, higher = more signal, called active from +8 up or from −8 down
# Homeobox protein Hox-A13 (Mus musculus), sequence (Q62424 whole entry, looked up): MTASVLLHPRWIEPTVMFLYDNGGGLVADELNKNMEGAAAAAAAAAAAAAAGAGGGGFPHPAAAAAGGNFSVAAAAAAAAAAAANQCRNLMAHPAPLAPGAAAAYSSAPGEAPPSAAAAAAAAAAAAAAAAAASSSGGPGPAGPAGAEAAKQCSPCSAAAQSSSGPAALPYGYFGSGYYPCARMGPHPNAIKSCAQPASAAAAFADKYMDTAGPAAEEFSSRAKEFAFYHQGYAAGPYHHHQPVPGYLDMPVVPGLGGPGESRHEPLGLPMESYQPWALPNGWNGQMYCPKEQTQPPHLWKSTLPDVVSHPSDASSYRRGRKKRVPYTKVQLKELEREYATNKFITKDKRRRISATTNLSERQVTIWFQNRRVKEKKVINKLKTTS
# [15] = inhibitors of hydroxyurea-induced Chk1 phosphorylation, primary screen, imaging, HeLa, phospho-Chk1 antibody, percent positive cells (AID 1186); conditions: hydroxyurea-induced phospho-Chk1 immunofluorescence imaging, higher = more signal
# [16] = inhibitors of hydroxyurea-induced Chk1 phosphorylation, primary screen, imaging, HeLa, phospho-Chk1 nuclear intensity (AID 1187); conditions: hydroxyurea-induced phospho-Chk1 immunofluorescence imaging, higher = more signal
Structure (SMILES),z-score [1],z-score [2],z-score [3],composite z-score [4],z-score [5],z-score [6],z-score [7],z-score [8],z-score [9],composite z-score [10],composite z-score [11],composite z-score [12],z-score [13],z-score [14],z-score [15],z-score [16]
O=C1C2C=CC(C(O)C=Cc3ccc([N+](=O)[O-])cc3)N(n3cnnc3)C2C(=O)N1Cc1ccccc1 (centres undefined),0.178,-0.586 (inactive),-0.519 (inactive),0.607 (inactive),0.601 (inactive),-0.155 (inactive),-0.866 (inactive),-0.721 (inactive),-0.647,-0.236,1.01 (inactive),0.856,-0.0257,-3.97 (inactive),-0.253 (inactive),-0.32 (inactive)
C=C(C(=O)CC[C@H](OC(C)=O)c1ccccc1OCCO)C(C)C,-1.64,-18.4 (active),-1 (inactive),-9.12 (active),-0.493 (inactive),-22.2 (active),-0.587 (inactive),-0.573 (inactive),-1.62,0.42,-0.571 (inactive),0.332,-2.09,-0.163 (inactive),-0.145 (inactive),-0.0797 (inactive)
CCCCC(O)C1C=CC2C(=O)N(C)C(=O)C2N1N1CCCCC1 (centres undefined),-1.12,1.96 (inactive),-1.5 (inactive),1.23 (inactive),0.971 (inactive),1.64 (inactive),-0.83 (inactive),-0.412 (inactive),-1.9,0.547,0.0433 (inactive),0.941,-0.133,-6.77 (inactive),0.492 (inactive),0.154 (inactive)
COCCCNC(=O)[C@@]1(Sc2ccc(C)cc2)CC(=O)N(Cc2ccccc2Cl)[C@@H]1c1ccc(CO)cc1,0.683,-0.209 (inactive),0.306 (inactive),-1.08 (inactive),0.366 (inactive),-0.964 (inactive),1.08 (inactive),0.709 (inactive),0.761,0.145,0.906 (inactive),0.887,-1.63,-2.28 (inactive),-0.63 (inactive),-1.1 (inactive)
COC(=O)C(CC#Cc1ccc2c(c1)[C@]1(C(=O)N2)[C@H](c2ccccc2OCCO)N2[C@H](c3ccccc3)[C@H](c3ccccc3)OC(=O)[C@H]2[C@@H]1C(=O)O)C(=O)OC,0.622,-0.502 (inactive),1.39 (inactive),-5.13 (inactive),1.96 (inactive),2.98 (inactive),0.84 (inactive),0.905 (inactive),-0.259,0.0533,0.117 (inactive),0.791,0.386,-5.57 (inactive),0.0449 (inactive),0.426 (inactive)
O[C@@H](Cc1ccccc1)[C@@H](/C=C/C1CC1)NCc1cccc(Cl)c1,-0.891,-9.37 (active),-1.22 (inactive),-0.316 (inactive),-0.344 (inactive),-1.15 (inactive),0.451 (inactive),-0.957 (inactive),-1.18,-0.175,-0.58 (inactive),-0.134,-1.44,0.306 (inactive),-0.303 (inactive),-0.682 (inactive)
C#CCN(C/C=C/c1ccccc1)[C@H](CO)c1ccccc1,-0.832,-16.9 (active),-1.19 (inactive),0.716 (inactive),-0.128 (inactive),-1.31 (inactive),-0.338 (inactive),-1.7 (inactive),-1.45,-0.167,-0.333 (inactive),-0.384,-0.213,-6.53 (inactive),-0.209 (inactive),-0.753 (inactive)
CCCCN1CC=CC23O[C@@H]4C=CCCOC(=O)C4[C@H]2C(=O)N(CCCCCO)[C@@H]3C1=O (some centres undefined),-0.462,-0.1 (inactive),-0.401 (inactive),0.0416 (inactive),-0.332 (inactive),-0.308 (inactive),0.593 (inactive),0.923 (inactive),0.769,0.0357,-0.17 (inactive),0.779,0.474,-4.72 (inactive),-2.17 (inactive),-1.9 (inactive)
O=C1O[C@H](c2ccccc2)[C@H](c2ccccc2)N2[C@H]1[C@@H](C(=O)NC[C@H](O)c1ccccc1)[C@]1(C(=O)Nc3ccc(C#CC4=CCCCC4)cc31)[C@H]2c1ccccc1OCCO,-2.02,1.89 (inactive),-6.77 (inactive),-0.894 (inactive),2.9 (inactive),1.96 (inactive),-0.561 (inactive),0.105 (inactive),-6.5,-0.144,-0.0939 (inactive),0.203,-0.285,1.5 (inactive),0.0263 (inactive),-0.294 (inactive)
O=C1C[C@@](C(=O)NCc2ccccc2)(c2ccc([N+](=O)[O-])cc2)[C@@H](c2ccc(CO)cc2)N1CC12CC3CC(CC(C3)C1)C2,-1.63,0.229 (inactive),-3.64 (inactive),0.59 (inactive),1.06 (inactive),0.87 (inactive),-0.202 (inactive),0.368 (inactive),-4.75,0.0427,1.9 (inactive),0.733,-0.83,-2.75 (inactive),-0.714 (inactive),-0.762 (inactive)
CCOC(=O)C1=C[C@@H](C(C)C)N(S(=O)(=O)c2ccc(C)cc2)[C@H]1c1ccccc1F,-0.298,0.81 (inactive),-0.328 (inactive),-0.471 (inactive),0.133 (inactive),0.411 (inactive),-0.77 (inactive),0.0503 (inactive),-0.807,-0.139,1.01 (inactive),0.489,-0.864,-1.17 (inactive),0.503 (inactive),0.969 (inactive)
CCCC(=O)N(CCc1c[nH]c2ccccc12)[C@@H]1CC(C(=O)NCCO)=C[C@H](Oc2c(I)cc(CO)cc2OC)[C@H]1O,0.627,-1.22 (inactive),-0.176 (inactive),0.0595 (inactive),0.789 (inactive),0.152 (inactive),0.336 (inactive),0.582 (inactive),0.114,-0.222,-0.131 (inactive),0.289,-0.373,-7.89 (inactive),-1.51 (inactive),-2.68 (inactive)
CC(=O)NCCCC[C@@H]1NC(=O)[C@H]2C[C@@H](C(=O)NCCCCCNC(=O)CS)[C@@H](c3ccc(O)cc3)N2C1=O,-0.0321,1.14 (inactive),0.0985 (inactive),0.452 (inactive),0.395 (inactive),0.949 (inactive),-0.553 (inactive),-0.574 (inactive),-0.213,0.0503,0.184 (inactive),0.805,0.147,-3.02 (inactive),0.0401 (inactive),0.176 (inactive)
[N-]=[N+]=Nc1ccccc1[C@H]1OC(c2ccc(OCCCO)cc2)=N[C@@]1(CCS(=O)(=O)c1ccccc1)C(=O)NCc1ccccc1,0.614,-0.008 (inactive),-0.548 (inactive),0.44 (inactive),0.441 (inactive),-0.22 (inactive),-0.0211 (inactive),-0.77 (inactive),-0.129,0.0623,0.273 (inactive),0.774,-2.48,-1.99 (inactive),0.517 (inactive),0.227 (inactive)
CN1C(=O)C2C=CC(C(O)c3ccc(F)cc3)N(N(c3ccccc3)c3ccccc3)C2C1=O (centres undefined),-0.898,0.41 (inactive),-0.957 (inactive),-0.0882 (inactive),1.14 (inactive),0.242 (inactive),-0.513 (inactive),-0.26 (inactive),-1.36,0.499,-0.0116 (inactive),-0.0807,0.988,-3.45 (inactive),1.17 (inactive),0.568 (inactive)
COC(=O)c1c2oc(c1C(=O)OC)C(=O)NC1(CCCCC1)c1cn(nn1)C[C@H](Cc1ccccc1)NC(=O)N[C@H](CO)CC2,1.68,-0.861 (inactive),0.911 (inactive),-0.805 (inactive),0.383 (inactive),-0.0499 (inactive),1.09 (inactive),1.66 (inactive),0.456,-0.118,0.064 (inactive),-0.271,0.196,-4.41 (inactive),-0.0736 (inactive),-0.183 (inactive)
COc1ccc(-c2cc3c(c(Cc4ccccc4)n2)[Si](C(C)C)(C(C)C)OC3)cn1,0.177,-0.652 (inactive),-0.141 (inactive),0.653 (inactive),0.0429 (inactive),2 (inactive),0.184 (inactive),0.0876 (inactive),0.626,-0.0749,0.684 (inactive),-0.342,-2.79,-2.5 (inactive),-0.24 (inactive),-0.828 (inactive)
COCCCNC(=O)[C@@]1(Cc2ccccc2CN=[N+]=[N-])N=C(c2ccc(OCCCO)cc2)O[C@H]1c1ccccc1CN=[N+]=[N-],0.122,-1.03 (inactive),-1.92 (inactive),1.06 (inactive),0.218 (inactive),-0.016 (inactive),2.15 (inactive),0.707 (inactive),-4.14,0.244,1.01 (inactive),0.443,-2.23,-4.09 (inactive),-0.485 (inactive),-0.763 (inactive)
CCCC[C@H]1C[C@@H]1[C@@H]1N(P(=O)(c2ccccc2)c2ccccc2)C[C@@](O)(c2ccccc2)CC12CC2,2.63,-0.763 (inactive),1.07 (inactive),-0.244 (inactive),0.122 (inactive),0.781 (inactive),-0.446 (inactive),-0.412 (inactive),-1.79,0.0447,-0.0646 (inactive),-0.0749,-1.22,-2.37 (inactive),0.0682 (inactive),0.228 (inactive)
